Assay outcomes (PubChem)
Mcl1-Noxa inh: Mcl-1/Noxa binding inhibitors, primary screen, biochemical, TR-FRET, 1536-well; Induced myeloid leukemia cell differentiation protein Mcl-1 (Homo sapiens), Q07820; TR-FRET Mcl-1/Noxa peptide binding, 2 h; inhibition, % at 21.7 µM; 220,000 compounds, 1.5% hits; AID 1022, 2008;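 active = compounds that cut the protein-peptide binding signal by more than 50% relative to plate controls in a single-dose test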;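 also: His-tagged Mcl-1 with rhodamine Noxa BH3 peptide and terbium anti-His antibody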
Target sequence (Q07820 whole entry, looked up): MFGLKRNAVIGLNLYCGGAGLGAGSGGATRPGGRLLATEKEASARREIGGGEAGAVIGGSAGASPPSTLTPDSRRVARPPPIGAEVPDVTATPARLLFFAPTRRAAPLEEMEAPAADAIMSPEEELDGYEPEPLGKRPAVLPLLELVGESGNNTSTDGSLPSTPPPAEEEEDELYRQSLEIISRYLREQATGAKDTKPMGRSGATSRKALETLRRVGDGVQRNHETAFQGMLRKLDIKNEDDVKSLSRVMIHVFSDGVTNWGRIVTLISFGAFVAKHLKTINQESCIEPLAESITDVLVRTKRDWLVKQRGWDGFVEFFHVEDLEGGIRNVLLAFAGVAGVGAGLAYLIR
eIF4E 4G PPI: eIF4E–eIF4G protein interaction inhibitors, primary screen, biochemical, uHTS, TR-FRET, eIF4GI fragment. Eukaryotic translation initiation factor 4E (Mus musculus) + Eukaryotic translation …. TR-FRET eIF4E-eIF4GI(517-606) binding, 2 h. inhibition, % at 21.7 µM. 220,000 compounds, 0.37% hits;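 active = inhibition above about 30%, limit read from the data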
Pf gamet viab: late stage P. falciparum gametocyte viability inhibitors, primary screen, ATP luminescence, HTS | 150,000 compounds, 0.065% hits | AID 743093, 2013 | inhibition, % at 10.9 µM | P. falciparum stage V gametocytes, 24 h;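 active = inhibition above the mean plus 3 SD of compounds within the control limits, set per campaign, cut at about 38% in these data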
14-3-3 Bad PPI: inhibitors of 14-3-3 zeta/Bad binding, primary screen, biochemical, TR-FRET, bovine 14-3-3 zeta | TR-FRET 14-3-3zeta/Dy647-pBad peptide displacement, 1 h | inhibition, % at 21.7 µM | 220,000 compounds, 0.71% hits | AID 781, 2007;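 active = inhibition above about 70%, limit read from the data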
Target sequence (P63103 whole entry, looked up): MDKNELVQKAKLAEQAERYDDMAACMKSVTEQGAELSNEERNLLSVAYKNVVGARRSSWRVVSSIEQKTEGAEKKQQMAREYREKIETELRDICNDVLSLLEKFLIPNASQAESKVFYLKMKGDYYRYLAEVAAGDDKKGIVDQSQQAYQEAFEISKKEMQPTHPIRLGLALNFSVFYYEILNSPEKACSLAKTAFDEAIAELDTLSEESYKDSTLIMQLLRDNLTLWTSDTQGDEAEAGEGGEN
Bim-Mcl-1: inhibitors of Bim peptide binding to Mcl-1, primary screen, biochemical, bead-based flow cytometry, multiplex; Induced myeloid leukemia cell differentiation protein Mcl-1 (Homo sapiens), Q07820; Bim peptide-Mcl-1 binding; inhibition, % at 10 µM; 190,000 compounds, 0.1% hits; AID 1009, 2008; in the data active = inhibition above about 40%
Mcl1-Bid inh: Mcl-1/Bid binding inhibitors, primary screen, biochemical, TR-FRET, 1536-well; Induced myeloid leukemia cell differentiation protein Mcl-1 (Homo sapiens), Q07820; inhibition, % at 21.7 µM; 220,000 compounds, 0.97% hits; TR-FRET Mcl-1/Bid-Dy647 peptide binding;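 active = compounds that cut the binding signal by more than half at the single screening dose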;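 also: His-tagged Mcl-1 with europium anti-His antibody binding Bid BH3 peptide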
Numbers stand for hits; . = inactive; / = not tested or not shown; [ ] = dose if it differs, or a comment. Shown are actives, neighbours in structure and some others; about 2.7% of the full set was active somewhere.

SMILES	Mcl1-Noxa inh	eIF4E 4G PPI	Pf gamet viab	14-3-3 Bad PPI	Bim-Mcl-1	Mcl1-Bid inh
COc1cccc(C(=O)Oc2ccc(/C=N/Nc3ccc(C(=O)O)cc3)cc2OC)c1	/	/	.	/	/	/
COc1cc(C(c2nnnn2C(C)(C)C)N2CCN(c3nc4ccccc4s3)CC2)ccc1O (configuration not stated)	73	.	.	.	.	.
CCOC(=O)CSc1nnc(-c2ccc(OC)cc2)n1CC	.	.	/	.	.	.
O=C(Nc1ccc(N2CCCCCC2)cc1)c1ccccc1Cl	52	.	/	.	.	.
CCn1c(SCCN2CCCCC2)nnc1-c1ccc(S(=O)(=O)N2CCOCC2)cc1	.	.	.	75	.	.
Cc1cccc(OCC(=O)N2CCN(C(=O)c3ccco3)CC2)c1	.	.	.	.	.	.
O=C(CN(C(=O)c1ccc(Cl)cc1Cl)N1C(=O)C2C3C=CC(C3)C2C1=O)c1ccc(F)cc1 (configuration not stated)	/	/	.	/	/	/
COc1ccc(C2C(C(N)=O)=C(C)Nc3nc(-c4ccccc4Cl)nn32)c(OC)c1 (configuration not stated)	.	.	/	.	.	.
COc1ccccc1/C=C(/NC(=O)c1ccc(Cl)cc1Cl)C(=O)O	.	.	/	85	.	.
O=C(c1ccc2c(Cl)c3c(nc2c1)CCCC3)N1CCN(c2ccc(F)cc2)CC1	.	.	/	.	.	.
CN(C)S(=O)(=O)c1cccc(NC(=O)COC(=O)c2cccn2C)c1	.	.	.	.	.	.
CCN(CC)C(=O)COC(=O)c1cc(-c2ccco2)nc2ccccc12	90	34	.	.	.	.
C=CCSc1nnc2nc3[nH]c4c(C)cccc4c3nn12	.	.	.	.	.	.
CC1CCC2(CC1)NC(=O)N(CC(=O)Nc1sc3c(c1C(N)=O)CCC3)C2=O (configuration not stated)	64.4	.	.	.	.	.
O=C(O)c1ccc2c(c1)C(=O)N(c1ncccn1)C2=O	.	.	.	.	.	.
COC(=O)c1cc(O)cc(OC)c1Oc1cc(C)cc(O)c1C(=O)O	85	.	/	.	/	.
COc1ccc(N2CCN(C(=O)[C@H](Cc3c[nH]c4ccccc34)NC(C)=O)CC2)cc1	.	.	.	.	.	.
O=C(c1ccco1)N1CCN(CC(=O)N2c3ccccc3CCc3ccccc32)CC1	.	.	.	.	.	56
CC(=O)c1cc(C#N)c(SCc2ccc([N+](=O)[O-])cc2)nc1C	.	.	.	.	.	.
CCN(CC)CCCOc1nc(C)nc2c1oc1ccccc12	.	.	.	77	.	.
COc1ccc(/C=N/NC(=O)c2cc(O)c(O)c(O)c2)cc1Cn1cc([N+](=O)[O-])cn1	93	.	.	.	.	.
N/C(Cc1ccc(Cl)cc1)=N\OC(=O)c1ccccc1	.	.	.	.	.	.
COc1cc(Cc2ccc(N)c(OC)c2)ccc1N	.	.	.	.	.	.
Cc1cc(-c2ccco2)n2c(nc3ccccc32)c1C#N	.	.	.	.	.	96
CC1CCc2cc(F)ccc2N1C(=O)C12CCC(C)(C(=O)O1)C2(C)C (configuration not stated)	.	.	.	91.8	.	.
SMILES	Mcl1-Noxa inh	eIF4E 4G PPI	Pf gamet viab	14-3-3 Bad PPI	Bim-Mcl-1	Mcl1-Bid inh
NC(=O)c1c(NC(=O)CN2C(=O)NC(Cc3ccccc3)C2=O)sc2c1CCC2 (configuration not stated)	.	.	.	.	/	.
C(=N\Nc1nc(-c2ccccc2)cs1)/c1cccnc1	.	.	/	.	.	.
O=C(NCc1ccc2c(c1)OCO2)c1ccc(Cl)c(S(=O)(=O)N2CCOCC2)c1	.	.	/	.	.	.
COc1ccc(Nc2c(C)cccc2C)cc1	.	.	.	.	.	.
COc1cc(OC)cc(-c2cc3nc(C)c(CCC(=O)NC(C)CCc4ccco4)c(C)n3n2)c1 (configuration not stated)	/	/	.	/	.	/
OCCNc1nc(N2CCN(Cc3ccccc3)CC2)nc2ccccc12	.	.	/	80	.	.
O=C(C(c1ccccc1)c1ccccc1)N1CCN(Cc2ccco2)CC1	.	.	.	71	.	.
Cc1cc(N=Cc2c(O)ccc3cc(Br)ccc23)no1	84	.	.	.	.	.
CC1=C(C)C(=O)C(CCCCC#CCCCC#CCO)=C(C)C1=O	.	.	/	.	.	.
CCn1c(COc2ccc(C)cc2)nnc1SCc1ccc(C#N)cc1	.	.	/	.	.	.
COc1ccccc1N(Cc1cc(=O)[nH]c2ccccc12)C(=O)c1ccccc1	.	58	.	.	/	.
Oc1c(C(c2ccc(Cl)cc2)N2CCCC2)cc(Cl)c2cccnc12 (configuration not stated)	.	.	.	.	.	73
CCn1nnnc1SCC(=O)Nc1cccc(NC(C)=O)c1	.	37[fluorescence artefact?]	.	.	.	.
CC1CCN(c2ccc(NC(=O)Cc3ccccc3)cc2)CC1	87	.	.	.	.	.
O=C1N=c2ccccc2=C1c1sc(Nc2ccc(O)cc2)nc1O	83.0	37.3	.	82.9	.	.
Cc1ccc(OCC(=O)N2CCc3ccccc32)cc1	.	.	.	.	.	.
CN1CCN(C(=O)N(c2ccccc2)c2ccccc2)CC1	/	/	.	/	/	/
COc1ccc(C2=CC(=O)C=CC2=O)cc1	87	41	/	.	/	.
C=CCNC(=O)COc1ccc(S(=O)(=O)N2CCCC2)cc1	.	.	.	.	.	.
O=C(NCc1ccc2c(c1)OCO2)c1ccc2c(c1)OCCO2	.	68.7	.	.	.	.
COc1ccc(-c2nn3cnnc3s2)cc1OC	.	.	.	.	.	52.9
N#Cc1ccsc1NC(=O)CSc1ncnc2ccccc12	68	.	.	.	.	.
Cc1nc2c(sc3nc(N4CCOCC4)c4c(c32)CC(C)(C)OC4)c(-c2ccc(Cl)cc2)c1C(=O)O	.	.	.	.	/	.
COc1ccc(Br)cc1/C=c1\sc2nc(-c3ccco3)nn2c1=O	/	/	.	/	/	/
Cn1cc(C(=O)Nc2ccc(F)c(Cl)c2)cn1	.	.	.	.	.	.
Cc1nc(=O)c(-c2ccccc2)c(C)n1-c1ccc(O)c(C(=O)O)c1	.	.	/	.	.	.
Cc1cccc(S(=O)(=O)C(C#N)c2nc3ccccc3nc2N2CC(C)OC(C)C2)c1 (configuration not stated)	.	.	/	72.7	.	.
O=C(COc1ccc2c(c1)CCC2)N1CCc2ccccc21	.	.	.	.	.	90
N#Cc1c(-c2ccco2)cc(-c2ccccc2)[nH]c1=O	.	.	.	.	/	.
CC(=O)Oc1cc2c3c(c1)/C(=C1/SC(=S)NC1=O)C(=O)N3C(C)(C)C=C2C	51.0	.	.	.	/	.
